A selection: hits, their analogues and other compounds. The true share with any hit is near 4.7%.
tim10-1 inh: inhibits growth of tim10-1 mutant yeast. S. cerevisiae tim10-1 ts strain growth, BacTiter-Glo, 24 h. inhibition, % at 20 µM. 330,000 tested, 2.2% active. AID 463190;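 active = inhibition of at least 40%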;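 note: mutant grown at 25 °C; 0% = DMSO wells with yeast and 100% = wells holding no yeast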
TIM10 inh: TIM10 yeast growth inhibition. 330,000 tested, 1.4% active. inhibition, % at 10 µM. S. cerevisiae TIM10 strain growth, BacTiter-Glo luminescence, 24 h;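 active = inhibition of 40% or more at the single tested concentration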;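 note: wild-type TIM10 isogenic control strain grown at permissive 25 °C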
tim23-1 inh: tim23-1 yeast growth inhibition. inhibition, % at 20 µM. 330,000 tested, 1.3% active. S. cerevisiae tim23-1 growth, BacTiter-Glo luminescence, 24 h;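 active = growth inhibition of the mutant yeast at or above 50%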;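 note: temperature-sensitive mutant grown at 25 °C; plate controls were DMSO-treated mutant yeast for no effect and medium wells lacking yeast for full effect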
SKKanGAS inh: inhibitors of SKKanGAS S. pyogenes growth in kanamycin (SK-promoter or general growth effect) | 300,000 tested, 1.3% active | inhibition, % at 7.5 µM | BacTiter-Glo, 6 h;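 active = mean replicate score, as percent of positive control median, at least 50; inconclusive = mean below 50 but one replicate at or above 50; inactive = mean and every replicate below 50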;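 note: strain carries kanamycin resistance gene driven by streptokinase promoter and grows in 40 µg/ml kanamycin; loss of luminescence reflects streptokinase promoter inhibition or plain growth inhibition; 0% = median of DMSO wells and 100% = positive control at its reference dose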
Calb FLC: affects C. albicans growth with fluconazole. C. albicans CaCi-2 (fluconazole-resistant clinical isolate) + fluconazole, Alamar Blue growth, 48 h. growth inhibition, % (concentration not given with the values). 300,000 tested, 0.57% active;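 active = growth inhibition above about 58% in most replicates, limit read from the data, passing the limit was not always enough; inconclusive = exactly half the replicates above a set limit; inactive = most replicates below a set limit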;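 note: all wells also contain fluconazole at 8 µg/ml as a sub-toxic cotreatment; 0% = median of DMSO wells and 100% = median of geldanamycin control wells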
PfHsp90 yeast 2: reduces growth (ATP signal) of yeast expressing P. falciparum Hsp90 | S. cerevisiae expressing PfHsp90, BacTiter-Glo ATP, 48 h; yeast lacking PDR1 and PDR3 efflux regulators | inhibition, % at 9.4 µM | 310,000 tested, 0.32% active | AID 504621;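 active = every replicate shows inhibition above about 80%, whatever the replicate mean, limit read from the data; inconclusive = mean inhibition reaches the set limit but some replicate falls short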;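 note: 0% = DMSO neutral controls and 100% = 20 µM radicicol positive controls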
tim23-1 confirm: tim23-1 yeast growth inhibition, confirmed; shares compounds with tim23-1 inh; S. cerevisiae tim23-1 growth, BacTiter-Glo luminescence, 24 h; inhibition, % at 20 µM; 4,400 tested, 83% active; AID 463218;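 active = inhibition above about 39% in either of two replicate wells at 20 µM, limit read from the data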;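 note: temperature-sensitive tim23-1 mutant grown at 25 °C; 0% = DMSO wells with yeast and 100% = medium wells without yeast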
* hit, by the source's call; ? = inconclusive; · = no result given.

SMILES	tim10-1 inh	TIM10 inh	tim23-1 inh	SKKanGAS inh	Calb FLC	PfHsp90 yeast 2	tim23-1 confirm
CC(C)NC(=O)c1cc(-c2cccs2)nc2ccccc12	23.2	0.8	8.3	-3.4	-31.5	-7.8	·
N/C(=N\OC(=O)c1cccc([N+](=O)[O-])c1)c1cccnc1	31.4	18.2	4.9	-6.9	32.3	7.8	·
Cc1cc(C(=O)Nc2ccc(Br)cn2)sc1C	-0.5	10.9	63.8*	·	·	42.5	68.5*
CC(C)(C)c1nnc(NC(=O)C2CC(=O)N(CCc3ccc(F)cc3)C2)s1 (stereo not drawn)	-4.9	-5.3	2.2	1.3	2.1	3.7	·
CCc1ccc(S(=O)(=O)Nc2ccc(O)c3c(=O)cc(-c4ccccc4Cl)oc23)cc1	-6.5	-2.3	1.1	39.9	-7.5	19.3	·
O=C(Nc1cccc(NC(=O)c2ccco2)c1)c1cccc(Br)c1	-9.6	7.2	58.4*	3.0	23.1	-8.8	60.0*
COc1ccccc1NC(=O)c1cccc(NC(=O)c2ccco2)c1	25.8	16.9	57.3*	2.6	-1.0	-77.5	45.2*
O=C(CN1CCCCC1)Nc1nnc(-c2ccc([N+](=O)[O-])cc2)s1	-9.8	5.9	90.5*	8.2	-2.1	-3.6	23.9
CCCN(Cc1ccccc1)C(=S)Nc1ccc(OC(F)F)cc1	25.1	24.1	33.3	-12.3	-4.9	-2.6	·
Cc1cc(C)n(Cc2cccc(C(=O)N/N=C/c3cccnc3)c2)n1	-5.7	2.9	-3.2	-1.4	-15.6	4.5	·
O=C(c1ccc(NS(=O)(=O)c2ccc3[nH]c(=O)[nH]c3c2)cc1)N1CCN(c2ccccc2O)CC1	-15.9	-6.1	-4.0	5.6	5.2	·	·
O=C(O/N=C(\c1ccccc1)c1ccncc1)c1ccccc1Cl	11.2	25.6	52.0*	-1.4	0.7	10.2	52.7*
O=C(c1ccc(-n2cncn2)c([N+](=O)[O-])c1)N1CCN(S(=O)(=O)c2cccc(F)c2)CC1	11.5	1.5	6.4	-4.1	-2.6	38.1	·
Cc1cccc(C(=O)NC(=S)Nc2ccccc2C(F)(F)F)c1	29.8	21.8	50.8*	1.4	20.9	-30.9	38.0*
Cc1ccc(-c2nnc(OCc3nc4ccccc4n3C)c3ccccc23)cc1	34.1	27.5	52.1*	-2.7	-2.2	29.3	50.5*
CSc1nnc(-c2ccc(NC(N)=S)cc2)o1	18.8	7.7	15.7	8.7	58.3	-6.7	·
CCC(C)Sc1cccc(-c2nc3cnccn3c2NC2CCCCC2)c1 (stereo not drawn)	20.7	19.4	50.0	·	·	19.1	41.3*
O=C1NC(c2ccccc2)N=C2Oc3ccccc3C=C12 (stereo not drawn)	·	·	·	·	·	-19.0	·
C/C(=N\NC(=O)CSc1ncccn1)c1ccc2c(c1)OCCO2	-0.6	-14.5	53.1*	-4.4	29.2	-4.7	15.2
CCCCOc1ccc(OCCSc2nc3ccccc3n2CC(=O)O)cc1	-4.7	5.2	10.5	7.0	16.4	3.4	·
CCOCCCN(C(=O)c1snc(C(N)=O)c1N)C(C(=O)NC1CCCC1)c1ccc(O)cc1 (stereo not drawn)	5.1	-3.8	2.0	2.2	-4.4	-15.9	·
CC(C)CCN(C(=S)Nc1cccc(F)c1)C1CCN(C(C)C)CC1	-1.1	-25.3	1.2	5.5	3.4	9.8	·
CCN(CC(=O)NCC1CCCO1)S(=O)(=O)c1ccc2ccccc2c1 (stereo not drawn)	3.3	-4.4	4.2	-1.8	-1.2	5.2	·
O=C(NNc1ccc(F)cc1F)c1c(F)cccc1Cl	-9.1	29.2	14.6	4.8	7.6	-5.6	·
Cc1[nH]c2ccccc2c1C(=O)/C=C/c1ccccc1	26.7	14.2	63.9*	-2.6	8.9	29.9	55.6*
SMILES	tim10-1 inh	TIM10 inh	tim23-1 inh	SKKanGAS inh	Calb FLC	PfHsp90 yeast 2	tim23-1 confirm
COc1cc(CN2CCN(c3cccc(C)c3C)CC2)cc(Br)c1O	25.6	21.3	55.1*	3.4	19.9	·	45.0*
CCc1cc(C(=O)c2ccc(C)cc2)c(NC(=O)CCl)s1	39.7	28.0	50.3*	-3.9	-21.7	-8.7	49.0*
COc1cccc2sc3cc(NCc4ccc5c(c4)OCO5)ccc3c(=O)c12	-32.7	16.7	67.8*	·	·	0.4	56.1*
O=C(Nc1ccc2c(c1)OCCO2)c1ccc(Br)s1	·	·	·	1.3	-27.3	-6.9	·
Oc1ccc(Oc2ccc(Oc3ccc(O)cc3)cc2)cc1	-10.4	-16.0	59.4*	66.6*	3.4	-90.6	50.7*
O=C(COCc1ccccc1)N[C@@H]1c2ccccc2CC[C@H]1OCc1ccccc1	25.1	16.8	52.2*	·	·	15.1	38.2
O=C(Nc1ccc(Cl)c(NC(=O)c2cccs2)c1)c1ccco1	26.7	9.6	54.7*	-4.6	-16.0	16.3	48.2*
COc1ccc(-c2ccnc3c(Br)c(C)nn23)cc1	32.0	13.0	50.5*	·	·	-7.1	53.4*
Nc1c(C(=O)Nc2ccc3c(c2)OCCO3)nnn1Cc1ccccc1Cl	8.2	-17.7	65.5*	17.3	3.9	83.4*	42.3*
CCOc1cc(NCc2ccccc2)c2ncn(C(C)C)c2c1	-8.1	21.7	62.8*	·	·	-4.9	40.1*
Cc1ccc(C(=O)COC(=O)c2cc(=O)[nH]c3ccccc23)cc1C	-9.6	7.3	-14.7	-0.6	13.8	10.1	·
Cn1c(=O)c2c(nc3n2CC(O)CN3c2ccc(O)cc2)n(C)c1=O (stereo not drawn)	6.8	3.8	-0.6	3.7	0.0	11.0	·
Cc1cc(SCC(=O)N/N=C/c2ccc(O)cc2O)nc2ccccc12	17.6	27.9	50.7*	20.6	8.4	-5.1	52.4*
CCOC(=O)c1c(S(=O)(=O)N(C)C2CCCCC2)c(C)n(C)c1C	15.8	14.2	21.5	1.1	-4.9	32.9	·
COc1ccc(NC(=O)NCc2ccccn2)c(OC)c1	6.0	6.4	8.9	31.0	11.8	-10.3	·
CC(C)Cc1cc(C(=O)N2N=C(C(F)F)CC2(O)C(F)F)c2ccccc2n1 (stereo not drawn)	22.4	4.1	17.5	-7.1	4.5	·	·
CC1CCCN(S(=O)(=O)c2ccc3[nH]c4c(c3c2)CCCC4)C1 (stereo not drawn)	32.0	33.0	55.9*	-0.2	-8.7	30.2	56.4*
CC1(C)CC(=O)C=C(c2cccc(Cl)c2O)C1	-0.9	17.2	59.5*	·	·	-9.3	53.3*
Cc1cccc(N2C(=O)/C(=C/c3cccnc3)SC2=S)c1	38.0	11.0	58.0*	-1.4	-18.9	6.3	54.4*
COc1ccc(-c2nnc(SCC(=O)O)n2Cc2ccccc2)cc1	-3.1	-3.3	-2.6	-6.4	12.2	3.4	·
CC(=O)c1ccc(OCCCN2CCCCC2)cc1	12.1	5.7	2.4	6.4	7.0	-10.0	·
COc1ccc(CCNS(=O)(=O)c2ccc(Br)cc2)cc1	35.0	-2.0	51.8*	-7.4	-47.1	3.4	29.7
O=C1C=C(c2cccc(Cl)c2O)C[C@@H](c2ccc3c(c2)OCO3)C1	34.2	29.4	66.6*	·	·	-139.3	54.0*
